This note sets out measurements from PubChem BioAssay (Tox21).

Records with an inconclusive call do not appear. Where a call stands in place of a potency, no number is given. Values without a mark were called inactive. The source made the active and inactive calls. Calls follow the shape of the dose curve; as a rule, active = well fitted cell-killing curve with a large enough effect in the repeat runs; inconclusive = weak or mixed curves, or effect the other way; inactive = flat fitted curve, though single readings scatter.
Potency is read from the fitted curve at half-maximal effect.

The nature of this assay: qHTS assay to identify small molecule agonists of the sonic hedgehog signaling (Shh) pathway - cell viability counter screen (AID 1259366). Also: nearly all actives have a fitted effect of over 50% in size. To be noted: NIH/3T3 Gli1-Luc viability, CellTiter-Fluor, 24 h; series mostly up to 92.4 µM. The text has this:
National Center for Advancing Translational Sciences [NCATS]
NIH Chemical Genomics Center [NCGC]
U.S. Environmental Protection Agency [EPA]
National Institutes of Environmental Health Sciences [NIEHS]
National Toxicology Program [NTP]
U.S. Food and Drug Administration [FDA]
The sonic hedgehog (Shh) pathway is essential for normal embryonic development. Dysregulation of the Shh pathway can cause severe developmental defects in organs. Therefore chemicals that interfere with the pathway are potential developmental toxicants. A cell line designated 3T3Gli1-Luc (DMB/OARSA/CFSAN/FDA, Laurel, MD), a NIH/3T3 derived clone containing stably integrated Gli1-Luc reporter is used to detect chemical interference of the Shh pathway, by changes in the expression of the firefly Luc gene under the control of the Gli1 transcriptional response element. This cell line was used to screen Tox21 libraries for identifying and prioritizing the potential developmental toxicants that interfere Shh pathway. The cytotoxicity of the compounds was tested in parallel by measuring the cell viability using CellTiter-Fluor assay system (Promega, Madison, WI) in the same wells.
Tox21 Assay Protocol Summary:
3T3 Gli1-Luc cells were dispensed at 2,000 per well in 5uL of culture medium into white solid bottom 1536-well plates (Greiner Bio-One, Monroe, NC) using a Multidrop Combi (Thermo Scientific, Waltham, MA) dispenser. The assay plates were incubated at 37 C and 5% CO2 for 4hr, and then 23nL of compounds dissolved in DMSO and positive control were transferred using a Pintool station (Wako, San Diego, CA). The assay plates were incubated at 37C and 5% CO2 for 24hr. For viability read, after 23hr of compound treatment, 1uL of CellTiter-Fluor reagent (Promega Corporation, Madison, WI) was added to each well of the assay plates using Flying Reagent Dispenser (FRD, Aurora Discovery, San Diego, CA) and incubated the assay plates at 37C for 1hr. The fluorescence signal was quantified using a ViewLux plate reader (Perkin Elmer, Shelton, CT).
Background: qHTS replaces the single test concentration by a dilution series.
Take `Cc1cc(S(=O)(=O)O)ccc1N=Nc1c(O)ccc2ccccc12`: the Potency was 27.3 µM (active).
In the case of `Nc1ccc(S(=O)(=O)O)cc1`, the Potency result was “inactive”.
The same measure, in the same setting: with `CC(C)C(OC(=O)c1ccccc1)C(C)(C)COC(=O)c1ccccc1` (stereo not given) the entry was “inactive”.
Turning to `COC(=O)c1cc(S(N)(=O)=O)ccc1OC`, the Potency entry was “inactive”.
For `CC(=O)Nc1ccccc1C`, the Potency result is “inactive”.
Regarding `[O]=[Bi]`, the viability change, negative = cytotoxic is 11.3% [at 8.39 µM].
Regarding `c1cnc2c(n1)CCCC2`, the Potency result was “inactive”.
The same measure, in the same setting: with `CN1C(=O)CC(C)(c2ccccc2)C1=O` (stereo not given) the entry was “inactive”.
Turning to `O=C(CCC1CCN(Cc2ccccc2)CC1)c1ccc2c(c1)NCCCC2`, the Potency result is “inactive”.
Still for that read-out and setting: for `CCCCN(CCCC)CCCOC(=O)c1ccc(N)cc1` the value was “inactive”; for `Cc1cc2nc3ccc(=[N+](C)C)cc-3sc2cc1N`, 9.44 µM (active).
For the compound `CCOC(=O)c1ccccc1OC`, the Potency result is “inactive”.
On the same count and under the same terms, with `CCOC(=O)C(C)Oc1ccc(Oc2nc3ccc(Cl)cc3o2)cc1` (stereo not given) the entry was “inactive”; with `CC(C)(CCl)c1ccccc1`, “inactive”; with `CC(C)(C)C(=O)C(Oc1ccc(Cl)cc1)n1ccnc1` (stereo not given), “inactive”.
Same read-out and setting: for `CCCCCCOC(=O)C(C)C` the value was “inactive”.
`CCCC(=O)O[C@]1(C(=O)COC(=O)CC)CC[C@H]2[C@@H]3CCC4=CC(=O)CC[C@]4(C)[C@H]3[C@@H](O)C[C@@]21C`: the viability change, negative = cytotoxic is 2.28% [at 19 µM].
For `CC1(C)C(=O)N(Br)C(=O)N1Cl`, the Potency entry is “inactive”.
Still for that read-out and setting: for `Cc1cc(C(=C2C=CC(=Nc3ccc(S(=O)(=O)O)cc3S(=O)(=O)O)C=C2)c2ccc(Nc3ccc(S(=O)(=O)O)cc3)cc2)ccc1N` the value was “inactive”; for `Cc1cc(OI)c(C(C)C)cc1-c1cc(C(C)C)c(OI)cc1C`, “inactive”; for `CC[C@H](NC(=O)c1cc(F)ccc1NS(=O)(=O)c1cccc2cccnc12)c1ccccc1`, “inactive”.
As for `CO[C@H]1C=CO[C@@]2(C)Oc3c(C)c(O)c4c(O)c(c5c(c4c3C2=O)=NC2(CCN(CC(C)C)CC2)N=5)NC(=O)/C(C)=C\C=C/[C@H](C)[C@H](O)[C@@H](C)[C@@H](O)[C@@H](C)[C@H](OC(C)=O)[C@@H]1C`, the Potency was 26.7 µM (active).
Same read-out and setting: for `CCC(C)(C)C1CCC(O)CC1` (stereo not given) the value was “inactive”; for `CCOC(=O)/C=C/C(=O)O`, “inactive”; for `COc1ccc(C(=O)c2cccc(O)c2)c(OC)c1`, “inactive”.
`C=CCOC(=O)/C=C\C(=O)OCC=C`: the Potency result is “inactive”.
In the case of `CCCCC(CC)COC(=O)COc1ccc(Cl)cc1C` (stereo not given), the Potency result was “inactive”.
The same measure, in the same setting: with `CC1CC(O)CC(C)(C)C1` (stereo not given) the entry was “inactive”; with `C=CCNc1nc(NCC=C)nc(N2CCN(C(c3ccc(F)cc3)c3ccc(F)cc3)CC2)n1`, “inactive”.
For the compound `Cc1cc(O)c2c(O)c3c(O)cccc3cc2c1`, the Potency entry is “inactive”.
On the same count and under the same terms, for `CN1CCCN=C1/C=C/c1cccs1` the value was “inactive”.
For `O=C(O)C(Cc1cc(I)c(O)c(I)c1)c1ccccc1` (stereo not given), the Potency result is “inactive”.
On the same count and under the same terms, with `CN(C(=O)C(Cl)Cl)c1ccc(OC(=O)c2ccco2)cc1` the entry was “inactive”; with `CCC(=O)OC/C=C/c1ccccc1`, “inactive”; with `CC(=O)CC(c1ccc([N+](=O)[O-])cc1)c1c(O)c2ccccc2oc1=O` (stereo not given), “inactive”.
The same measure, in the same setting: with `C[Si]1(C)O[Si](C)(C)O[Si](C)(C)O1` the entry was “inactive”; with `N#C/C(=C1\SCC(c2ccccc2Cl)S1)n1ccnc1` (stereo not given), “inactive”.
Regarding `CC(C)OCC1CO1` (stereo not given), the Potency result is “inactive”.
The same measure, in the same setting: for `Cc1oncc1C(=O)Nc1ccc(C(F)(F)F)cc1` the value was “inactive”; for `NC(=O)N(O)[C@@H]1C=C[C@H](Oc2cccc(Oc3ccc(F)cc3)c2)C1`, “inactive”.
